# Data taken from the supplement of paper PMC6953052.
# Counter-ions that a name gives are not always drawn. In all, about 1,700 compounds were measured (“fraction of GFP-LC3-positive cells (≥5 vesicles/cell)”: median about 0.058, highest 2% from about 0.59 on). What follows is part of a selection rich in the highest values, with near analogues and random picks from the rest.
# Tested on: CbCln3 +/+ GFP-LC3 cerebellar neuronal cells
# Experiment: fraction of GFP-LC3-positive cells (≥5 vesicles/cell); higher = more autophagosome accumulation
# How it was run: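 By pin transfer, ~50 nL of compound in DMSO went in duplicate into 384-well plates holding 2 × 10^3 wild-type or mutant CbCln3 cerebellar cells per well that stably express GFP-LC3, followed by 24 h at 33 °C. The final 30 min included Hoechst 33342 and LysoTracker Red, and then came 3.2% PFA fixation and 10× imaging of three fields per well. Each value gives the fraction of cells above a vesicle threshold, averaged across duplicates, with CellProfiler counting GFP-LC3 vesicles and out-of-focus images left out. The threshold is 5 or more vesicles per cell.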
row,Compound,fraction of GFP-LC3-positive cells
1,N#CC(C#N)=Cc1cc(O)c(O)c(O)c1,0.0475
2,CC(C)(C)c1cc(C=C(C#N)C#N)cc(C(C)(C)C)c1O,0.357
3,CC(C)(C)c1cc(C=C(C#N)C#N)cc(C(C)(C)C)c1O [tyrphostin 9],0.67
4,N#CC(C#N)=Cc1ccc(O)c(O)c1,0.094
5,CCN(CC)C(=O)N[C@H]1C[C@@H]2c3cccc4[nH]cc(c34)C[C@H]2N(C)C1.O=C(O)/C=C\C(=O)O [S(-)-terguride hydrogen maleate],0.0461
6,CC(C)[C@]12O[C@H]1[C@@H]1O[C@]13[C@]1(O[C@H]1C[C@H]1C4=C(CC[C@@]13C)C(=O)OC4)[C@@H]2O [Triptolide],0.268
7,Cl.NCCc1c[nH]c2ccc(O)cc12 [Serotonin hydrochloride],0.0685
8,C#CCN(C)[C@H](C)Cc1ccccc1.Cl [Selegiline hydrochloride],0.0621
9,C[N+]1(C)CCCC(OC(=O)C(O)(c2ccccc2)c2ccccc2)C1.[Br-] (stereo not drawn) [Mepenzolate bromide],0.0681
10,COc1cc2c(c(OC)c1OC)-c1ccc(O)c(=O)cc1[C@@H](N)CC2 [Trimethylcolchicinic acid],0.0619
11,COC1=C[C@@H]2C3=C([C@@H]2C1=O)[C@@H](NC(C)=O)CCc1cc(OC)c(OC)c(OC)c13 [Lumicolchicine gamma],0.0307
12,COc1cc2c(c(OC)c1OC)-c1ccc(OC)c(=O)cc1[C@@H](NC(C)=O)CC2 [Colchicine],0.778
13,CC(C)(O)[C@H]1O[C@H]2CC[C@@]3(C)[C@@](O)(CC[C@H]4Cc5c([nH]c6ccccc56)[C@@]43C)C2=CC1=O,0.0216
14,C/C=C(/C)C(=O)O[C@H]1C(C)=C2[C@H]([C@@H]1OC(=O)CCCCCCC)[C@@](C)(OC(C)=O)C[C@H](OC(=O)CCC)[C@@]1(O)[C@H]2OC(=O)[C@@]1(C)O,0.665
15,Cl.O[C@@H]1CCCC[C@H]1N1CCC(c2ccccc2)CC1 [L(-)-vesamicol hydrochloride],0.076
16,CC(C)N(CCC(C(N)=O)(c1ccccc1)c1ccccn1)C(C)C (stereo not drawn) [Disopyramide],0.0661
17,COc1cc2c(cc1O)[C@@H]1Cc3ccc(OC)c(O)c3CN1CC2 [Scoulerine],0.588
18,O.O.O.O=C1OC2(c3cc(Br)c([O-])cc3Oc3c2cc(Br)c([O-])[c]3[Hg][OH])c2ccccc21.[Na+].[Na+] (stereo not drawn) [Merbromin],0.957
19,CCCCC/C=C\C/C=C\C/C=C\C/C=C\CCCC(=O)NCc1ccc(O)c(OC)c1 [Arvanil],0.144
20,"CC[C@@]1(O)C(=O)OCc2c1cc1n(c2=O)Cc2cc3ccccc3nc2-1 [Camptothecine (S,+)]",0.321

row,Compound,fraction of GFP-LC3-positive cells
1,OC[C@H]1O[C@@H](n2cnc3cc(Cl)c(Cl)cc32)C(O)[C@H]1O (stereo partly drawn),0.0687
2,C=C1[C@@H](O)C2O[C@@]3(CCC2O[C@@H]1C(O)C[C@H](C)C1O[C@@]2(CCCCO2)CC[C@H]1C)CC[C@@H](/C=C/[C@@H](C)[C@@H]1CC(C)=C[C@@]2(O[C@H](C[C@@](C)(O)C(=O)O)CCC2O)O1)O3 (stereo partly drawn) [okadaic acid],0.831
3,CCN1C[C@]2(COC)CC[C@H](O)[C@]34C1[C@H](C[C@H]23)[C@@]1(O)C[C@H](OC)[C@H]2C[C@@H]4[C@@H]1[C@H]2OC(C)=O [Condelphine],0.043
4,O=C(O)/C=C\C(=O)O.O=C(O)/C=C\C(=O)O.c1ccc2nc(N3CCNCC3)ccc2c1 [Quipazine dimaleate salt],0.041
5,C[C@H]1CCC/C=C/C2C[C@H](O)C[C@H]2[C@H](O)/C=C/C(=O)O1 (stereo partly drawn) [brefeldin A],0.0802
6,C=C1[C@@H](C)[C@H]2[C@H](Cc3ccccc3)NC(=O)[C@]23[C@H](OC(C)=O)/C=C/[C@](C)(O)C(=O)[C@@H](C)C/C=C/[C@H]3[C@@H]1O [cytochalasin D],0.411
7,CCCC[C@@H](C)[C@@H](OC(=O)C[C@@H](CC(=O)O)C(=O)O)[C@H](C[C@@H](C)C[C@H](O)CCCC[C@@H](O)C[C@H](O)[C@H](C)N)OC(=O)C[C@H](CC(=O)O)C(=O)O [Fumonisin B1],0.0462
8,CCN1C[C@]2(C)CC[C@H](O)[C@]34C1[C@H](C[C@H]23)[C@@]1(O)C[C@H](OC)[C@H]2C[C@@H]4[C@@H]1C2O (stereo partly drawn) [Karakoline],0.0388
9,CNc1ccc2oc(C[C@@H]3OC4(CC[C@@H]3C)O[C@H](C(C)C(=O)c3ccc[nH]3)[C@H](C)C[C@H]4C)nc2c1C(=O)O (stereo partly drawn),0.276
10,C=C(C)[C@H]1O[C@H]2CC[C@@]3(C)[C@@](O)(CC[C@H]4[C@@H]5OC(C)(C)[C@H]6C[C@@H]7C(=C)Cc8c(Cl)cc9[nH]c(c5c9c8[C@@]76O)[C@@]43C)[C@]23O[C@@H]3[C@H]1O,0.667
11,CN1C2CCCC1CC(=O)C2.Cl [Pseudopelletierine hydrochloride],0.111
12,CN[C@@H]1C[C@H]2O[C@@](C)([C@@H]1OC)n1c3ccccc3c3c4c(c5c6ccccc6n2c5c31)C(=O)NC4 [staurosporine],0.542
13,CCCCCCCCCCCCCCCCOC[C@H](COP(=O)([O-])OCC[N+](C)(C)C)OC(C)=O,0.0259
14,CCCCCC1OC1C/C=C\CCCCCCCC(=O)O (stereo not drawn),0.062
15,"CCCCCC1OC1C/C=C\CCCCCCCC(=O)O (stereo not drawn) [Leukotoxin B (12,13-EODE)]",0.0763
16,Cc1nccc2c1[nH]c1ccccc12.Cl [Harmane hydrochloride],0.0738
17,Cc1c2ccncc2c(C)c2c1[nH]c1ccccc12 [Ellipticine],0.984
18,O=C1C=C2C=C[C@@H]3CC2(O1)[C@H]1CCCCN31 [Securinine],0.0519
19,CC(C)(C)NCC(O)c1cc(Cl)c(N)c(Cl)c1.Cl (stereo not drawn) [Clenbuterol hydrochloride],0.0519
20,CC[C@@H](CO)NC(=O)[C@@H]1C=C2c3cccc4[nH]cc(c34)C[C@H]2N(C)C1.O=C(O)/C=C\C(=O)O [Methylergometrine maleate],0.0308

row,Compound,fraction of GFP-LC3-positive cells
1,CC1=CC(=O)C2=C(C)C[C@H](O)[C@@H]3[C@H](OC(=O)[C@H]3C)[C@@H]12.O [Austricine],0.0585
2,Clc1ccc(C2CC3CCC2N3)cn1 (racemic) [epibatidine (+/-)],0.0633
3,N#CC(C#N)=NNc1ccc(OC(F)(F)F)cc1,0.918
4,C[C@@H]1O[C@@H](O[C@@H]2C=C3CCC4C(CC[C@]5(C)[C@@H](c6ccc(=O)oc6)CC[C@]45O)[C@@]3(C)CC2)[C@H](O)[C@H](O)[C@H]1O (stereo partly drawn) [Proscillaridin A],0.0563
5,CN1Cc2c(ccc3c2OCO3)[C@@H]2[C@H]1c1cc3c(cc1C[C@@H]2O)OCO3.O [Chelidonine (+)],0.593
6,CN1CCC2=C[C@H](O)[C@H]3OC(=O)c4cc5c(cc4[C@H]3[C@@H]21)OCO5 [Hippeastrine hydrobromide],0.0629
7,CN1CCc2cc3c(cc2[C@H]1[C@@H]1OC(=O)c2c1ccc1c2OCO1)OCO3 [Bicuculline (+)],0.0481
8,CCCCCC[C@H]1C(=O)O[C@H](C)C(NC(=O)c2cccc(NC=O)c2O)C(=O)O[C@@H](C)[C@@H]1OC(=O)CC(C)C (stereo partly drawn) [Antimycin A],0.0705
9,CC/C=C\C[C@@H](/C=C/C=C\C/C=C\C/C=C\CCCC(=O)O)OO,0.0447
10,C/C1=C/C(=O)O[C@@H]2C[C@@H](CC[C@H](C)/C=C\CC1)O[C@@](O)([C@@H]1CSC(=O)N1)C2 [Latrunculin B],0.94
11,COC1=CC(=O)OC(/C=C/c2ccccc2)C1 (racemic) [Kavain (+/-)],0.0407
12,O=c1[nH]c2ccccc2n1C1CCN(CCCC(c2ccc(F)cc2)c2ccc(F)cc2)CC1 [Pimozide],0.0546
13,COc1ccc2c(c1OC)C(=O)O[C@@H]2[C@H]1c2cc3c(cc2CCN1C)OCO3.Cl [Hydrastine hydrochloride],0.0565
14,"COc1ccc2c(c1OC)CN1CCc3cc4c(cc3C1C2)OCO4 (stereo not drawn) [(d,l)-Tetrahydroberberine]",0.0361
15,COc1cc([C@@H]2c3cc4c(cc3[C@H](O)[C@H]3COC(=O)[C@H]23)OCO4)cc(OC)c1OC [Podophyllotoxin],0.682
16,"CCCCC/C=C\C/C=C\C/C=C\C/C=C\CCCC(=O)NCCO [Anandamide (20:4, n-6)]",0.0367
17,CCCCC/C=C\C/C=C\C/C=C\C/C=C\CCCC(=O)NCCO,0.0573
18,COC(=O)[C@@]1(O)C[C@@H]2O[C@@]1(C)n1c3ccccc3c3c4c(c5c6ccccc6n2c5c31)C(=O)NC4,0.16
